# HT1080 IDH1KD tx – HT-1080 IDH1 knockdown cell toxicity (counter line). HT-1080 IDH1 knockdown viability, ATP luminescence, 48 h. Potency, µM (top dose mostly 46.1 µM), for the others: at the top dose activity, negative = toxicity, actives largely listed as cytotoxic. 2% of 360,000 active;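 also: 0% = DMSO wells and -100% = cell-free medium wells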
#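 Cytotoxicity counter-line: IDH1KD HT-1080, 48 h, CellTiter-Glo. Curves classed by r2, magnitude and activity.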
# DT40 TDP1 no CPT – qHTS for Inhibitors of human tyrosyl-DNA phosphodiesterase 1 (TDP1): qHTS in cells in absence of CPT; DT40 Tdp1-/- hTDP1 cells, no CPT, ATP luminescence, 48 h; Potency, µM (doses to about 46.2 µM), for inactives: at the highest dose activity change, negative = growth inhibition, usual class: inhibitors; 15% of 420,000 active; AID 686978, 2013; also: nearly all actives have a fitted effect of over 55% in size
#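 DT40 Tdp1-/-;hTDP1 cells, no CPT (DMSO vehicle only), 400 cells/well; compounds pin-transferred; ≥48 hr, 37 °C; CellTiter-Glo 30 min RT dark, luminescence read.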
# KB-V1 MDR tox – KB-V1 MDR subline cytotoxicity | KB-V1 MDR cells viability, CellTiter-Glo, 72 h | Potency, µM (series often up to 46.1 µM), most hits filed as cytotoxic | 3.4% of 400,000 active | AID 1347076; also: nearly all actives have a fitted effect of over 60% in size
#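 Potencies derive from concentration-effect curves fitted to normalized luminescence (CellTiter-Glo) of KB-V1 cells treated for 72 h at 37 degrees C in phenol-red-free DMEM containing 10% FBS.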
# KB-3-1 cytotox – KB-3-1 parental cell cytotoxicity; AID 1347075; Potency, µM (top dose mostly 46.1 µM), hits mostly cytotoxic; 1.4% of 400,000 active; KB-3-1 viability, CellTiter-Glo ATP luminescence, 72 h; also: nearly all actives have a fitted effect of over 60% in size
#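 Multi-concentration cytotoxicity screen in KB-3-1 cells grown in DMEM lacking phenol red with 10% FBS. After 72 h at 37 °C with compound, ATP-dependent luminescence was recorded.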
# HT1080-NT tox – kills 2HG-producing HT-1080-NT fibrosarcoma cells. HT-1080-NT fibrosarcoma viability, CellTiter-Glo ATP luminescence, 48 h. Potency, µM (doses to about 46.1 µM), for inactives: top-dose activity, negative = less viability, actives largely listed as cytotoxic. 1.6% of 360,000 active. AID 686970;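 also: NT is the 2HG producing partner of a matched IDH1 knockdown line; 0% = DMSO-treated cells and -100% = media-only wells without cells; nearly all actives have a fitted effect of over 55% in size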
#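 HT-1080-NT fibrosarcoma cells (2HG-overproducing), 750 cells/well in RPMI with 5% FBS, dosed after 2 h and incubated 48 h at 37C. CellTiter-Glo luminescence normalized to DMSO and no-cell wells; concentration-response curves fitted and classed.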
# DT40 TDP1 CPT – growth inhibition of DT40 Tdp1-/-;hTDP1 cells with camptothecin (screen for TDP1 inhibitors); chicken DT40 Tdp1-/-;hTDP1 cells + 20 nM CPT, ATP luminescence, 48 h; 12% of 420,000 active; AID 686979; Potency, µM (highest dose often 46.2 µM), for the others: top-dose activity change, negative = growth inhibition, actives largely listed as inhibitors; also: nearly all actives have a fitted effect of over 55% in size
#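 Cell growth measured by CellTiter-Glo luminescence after a minimum 48 h, 37 C compound exposure with 20 nM CPT in Tdp1-knockout DT40 cells stably expressing hTDP1, seeded 400/well; qHTS titration format.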
# The depositor's hits bear a star; i = inactive; ? = inconclusive; · = no result given; ! = repeats disagree. Sampled rows, rich in hits. Any-hit rate of the full collection: about 19%. Calls follow the shape of the dose curve; as a rule, active = well fitted curve in the direction sought with a large enough effect; inconclusive = small, poorly fitted or top-dose-only effect, or another doubt; inactive = no such curve, though single readings can be large; an effect the other way counts as inactive or inconclusive. Unless noted, % is scaled to controls: 0 for no effect and ±100 for the full control effect; potency is read from the fitted curve at half-maximal effect.
SMILES,HT1080 IDH1KD tx,DT40 TDP1 no CPT,KB-V1 MDR tox,KB-3-1 cytotox,HT1080-NT tox,DT40 TDP1 CPT
COCCn1c(=O)c(-c2ccc(OC)cc2)nc2cnc(N3CCOCC3)nc21,·,-3.2%,·,·,·,2.4%
Cc1ccnc(NC(=S)NC(=O)c2ccco2)c1,20.0%,-16.9%,i,i,23.9%,18.1%
Cc1ccc(-n2cc(C(=O)Oc3cccc(C)c3)c3ccccc3c2=O)cc1,·,-1.0%,i,i,·,-4.3%
COc1cc2nc(CN(C)Cc3nc4ccccc4c(=O)[nH]3)[nH]c(=O)c2cc1OC,7.08µM*,12.6µM*,i,i,17.8µM*,12.6µM*
CCc1c(C)nc2ncnn2c1N1CCC(C(=O)NCc2cccs2)CC1,-7.7%,?,i,i,-18.4%,23.1µM*
COc1cccc2cc(S(=O)(=O)c3ccc(F)c(C)c3)c(=O)oc12,·,-5.3%,i,i,·,-6.8%
CCOC(=O)c1c(-c2ccccc2)csc1NC(=O)CSc1nc(N)cc(N)n1,-19.8%,8.2µM*,3.26µM*,6.51µM*,5.7%,?
COc1ccccc1CCC(=O)Nc1ncc(C)s1,-1.7%,?,23.1µM*,?,-15.5%,10.3µM*
CCc1ccc(Nc2n[n+](-c3ccccc3)c(-c3ccc(C(=O)O)cc3)s2)cc1,?,-18.1%,i,i,-17.0%,-29.0%
COc1cc(OC)cc(C(=O)O/N=C(\N)c2ccccn2)c1,13.4%,-27.4%,i,i,14.0%,-2.8%
COc1ccc(NCc2ccccc2-c2nnc(-c3ccccc3)o2)cc1Cl,·,-15.8%,?,i,·,-16.1%
O=C(COc1ccc2c3c(c(=O)oc2c1)CCCC3)N1CCN(c2ccc(F)cc2)CC1,3.6%,?,i,i,12.9%,23.1µM*
Cc1ccc(NC(=O)C2CCN(S(=O)(=O)c3ccc4[nH]c5c(c4c3)CCCCC5)CC2)cc1,·,14.6µM*,i,i,·,13µM*
COc1cc(-c2nnc(SCc3cc(=O)oc4cc(C)ccc34)o2)cc(OC)c1OC,1.7%,29.1µM*,i,i,-8.4%,?
CCC1(c2ccccc2)NC(=O)N(CC(=O)NC2CCCCCC2)C1=O (centres undefined),0.5%,7.6%,?,i,0.7%,4.2%
COC(=O)/C=C1\SC(=Nc2ccccc2)NC1=O,1.6%,-5.0%,i,i,3.0%,-15.7%
O=C(c1ccc(F)cc1)C1CCN(C(=O)c2ccc(Cl)cc2)CC1,2.2%,18.4µM*,i,i,-1.8%,?
O=C(COc1ccc(C(=O)c2ccc(F)cc2)cc1)Nc1cccc(S(=O)(=O)N2CCOCC2)c1,-12.6%,11.6µM*,11.6µM*,i,-12.5%,23.1µM*
CN(Cc1ccccc1)c1nccn2ccnc12,-12.1%,?,i,i,-5.7%,?
COc1ccc(NC(=O)c2cnc(N3CCOCC3)c3ccccc23)cc1OC,·,?,i,i,·,?
CCOC(=O)c1c(C)[nH]c(C)c1C(=O)COC(=O)c1cccs1,6.2%,-8.1%,i,i,1.4%,?
COc1ccc(OC)c(CCNC(=O)Cn2cccc2C(=O)c2ccccc2)c1,-0.2%,?,i,i,-2.8%,7.31µM*
